TDP1 cell noCPT: qHTS for Inhibitors of human tyrosyl-DNA phosphodiesterase 1 (TDP1): qHTS in cells in absence of CPT; DT40 Tdp1-/- hTDP1 cells, no CPT, ATP luminescence, 48 h; Potency, µM (highest dose often 46.2 µM), inactives show top-dose activity change, negative = growth inhibition, hits mostly inhibitors; 420,000 compounds, 15% hits; also: nearly all actives have a fitted effect of over 55% in size
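Growth kinetics read by CellTiter-Glo luminescence after ≥48 hr at 37 °C. Cells: DT40 Tdp1-/- stably carrying human TDP1, 400 per well, compound exposure in the absence of CPT (DMSO vehicle).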
KB-V1 cytotox: KB-V1 MDR subline cytotoxicity. KB-V1 MDR cells viability, CellTiter-Glo, 72 h. Potency, µM (series often up to 46.1 µM), usual class: cytotoxic. 400,000 compounds, 3.4% hits. AID 1347076; also: nearly all actives have a fitted effect of over 60% in size
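Drug-selected KB-V1 cells, grown in DMEM lacking phenol red with 10% FBS, receive compound titrations; after three days at 37 degrees C, surviving cell ATP is quantified by CellTiter-Glo luminescence and responses normalized and curve-fitted.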
DT40 TDP1 CPT: growth inhibition of DT40 Tdp1-/-;hTDP1 cells with camptothecin (screen for TDP1 inhibitors) | chicken DT40 Tdp1-/-;hTDP1 cells + 20 nM CPT, ATP luminescence, 48 h | Potency, µM (highest dose often 46.2 µM), for inactives: at the top dose activity change, negative = growth inhibition, most hits filed as inhibitors | 420,000 compounds, 12% hits | AID 686979; also: nearly all actives have a fitted effect of over 55% in size
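Cell growth measured by CellTiter-Glo luminescence after a minimum 48 h, 37 C compound exposure with 20 nM CPT in Tdp1-knockout DT40 cells stably expressing hTDP1, seeded 400/well; qHTS titration format.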
HT1080NT lethal: kills 2HG-producing HT-1080-NT fibrosarcoma cells; HT-1080-NT fibrosarcoma viability, CellTiter-Glo ATP luminescence, 48 h; Potency, µM (highest dose often 46.1 µM), inactives show at the top dose activity, negative = less viability, usual class: cytotoxic; 360,000 compounds, 1.6% hits; AID 686970;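 also: NT is the 2HG producing partner of a matched IDH1 knockdown line; 0% = DMSO-treated cells and -100% = media-only wells without cells; nearly all actives have a fitted effect of over 55% in size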
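Viability by CellTiter-Glo luminescence after 48 h compound exposure at 37C of HT-1080-NT cells (750/well, RPMI, 5% FBS). % activity scaled between DMSO wells and medium-only wells, then curve-fitted and categorized by curve class.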
KB-3-1 tox: kills parental KB-3-1 adenocarcinoma cells; KB-3-1 viability, CellTiter-Glo ATP luminescence, 72 h; Potency, µM (titrated, usually from 46.1 µM), actives largely listed as cytotoxic; 400,000 compounds, 1.4% hits; AID 1347075; also: nearly all actives have a fitted effect of over 60% in size
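72 h, 37 °C compound treatment of KB-3-1 parental cells; CellTiter-Glo added, 10 min, luminescence read. Data corrected against DMSO-only plates and normalized before curve fitting.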
HT1080 IDH1KD tx: HT-1080 IDH1 knockdown cell toxicity (counter line). HT-1080 IDH1 knockdown viability, ATP luminescence, 48 h. Potency, µM (highest dose often 46.1 µM), inactives show at the top dose activity, negative = toxicity, hits mostly cytotoxic. 360,000 compounds, 2% hits. AID 686971;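 also: 0% = DMSO wells and -100% = cell-free medium wells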
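Knockdown cells (IDH1KD HT-1080) received compounds 2 h after plating at 750 cells/well and were kept 48 h at 37 °C in 5% FBS RPMI. A CellTiter-Glo luminescence read gave % activity for curve fitting.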
* hit, by the source's call; i = inactive; u = inconclusive; x = not tested or not shown. An excerpt weighted towards active compounds, which were near 19% of everything screened. Calls follow the shape of the dose curve; as a rule, active = well fitted curve in the direction sought with a large enough effect; inconclusive = small, poorly fitted or top-dose-only effect, or another doubt; inactive = no such curve, though single readings can be large; an effect the other way counts as inactive or inconclusive. Unless noted, % is scaled to controls: 0 for no effect and ±100 for the full control effect; potency is read from the fitted curve at half-maximal effect.

SMILES	TDP1 cell noCPT	KB-V1 cytotox	DT40 TDP1 CPT	HT1080NT lethal	KB-3-1 tox	HT1080 IDH1KD tx
CCCn1nnc(NC(=S)NC(=O)c2ccc(-c3ccc(Br)cc3)o2)n1	u	i	u	-2%	i	0%
CCCSC1=C(C#N)C2(CCCCC2)C(C#N)=C(N)N1	u	u	u	-2%	i	-24%
O=C(NC1CCCCC1)C(=O)c1c[nH]c2ccccc12	u	u	-28%	15%	i	-1%
COc1ccc(N2CCN(C(=O)c3ccc(Br)cc3)CC2)c([N+](=O)[O-])c1	18µM*	u	u	15%	i	10%
COc1cccc(NC(=O)C2CCCN(S(=O)(=O)c3ccc4[nH]c(=O)ccc4c3)C2)c1 (stereo not drawn)	u	u	u	x	i	x
CCC1=Nc2cc(C(=O)NCCCOC(C)C)ccc2Sc2ccccc21	u	u	u	-10%	u	-15%
Cc1cc(C)n2nc(C(F)(F)F)c(-c3ccccc3)c2n1	-2%	i	-11%	18%	i	1%
CC(C)n1c(SCC(=O)Nc2ccccc2N2CCOCC2)nc2c1c(=O)n(C)c(=O)n2C	u	i	-8%	-8%	i	-2%
CC1Oc2ccccc2N(CC(=O)Nc2ccc3c(c2)OCO3)C1=O (stereo not drawn)	-25%	21µM*	-2%	12%	i	-7%
CCC(C(=O)NCc1ccc(OC)c(OC)c1)n1nc(C)c2c(C)n(-c3ccc(C)cc3)nc2c1=O (stereo not drawn)	23µM*	x	16µM*	x	x	x
COc1ccc(CN2C(=O)C(CC(=O)NCc3cccc4ccccc34)CC(C(=O)N(C(C)C)C(C)C)=C2C)cc1 (stereo not drawn)	u	i	u	u	u	u
COc1ccc(Cl)cc1N(CC(=O)N(C)C)S(=O)(=O)c1ccc(C)c([N+](=O)[O-])c1	21µM*	i	u	5%	i	2%
Cc1cc(C)cc(OCc2ccc(C(=O)N3N=C(C(F)F)CC3(O)C(F)F)o2)c1 (stereo not drawn)	u	u	u	-9%	i	-10%
CCS(=O)(=O)Nc1ccc(C2=NN(C(=S)Nc3ccccc3)C(c3ccco3)C2)cc1 (stereo not drawn)	16µM*	13µM*	16µM*	-24%	i	u
CC(C)Cc1nnc(NC(=O)CCC(=O)N2CCN(c3ccc(Cl)cc3)CC2)s1	-17%	i	21µM*	4%	i	8%
O=C(Nc1c2c(nn1-c1ccc(Cl)cc1)CS(=O)(=O)C2)c1ccc(Br)cc1	16µM*	u	23µM*	x	i	x
CCn1c(=NC(=O)c2ccc(S(=O)(=O)N3CCOCC3)cc2)sc2cccc(OC)c21	13µM*	u	15µM*	-21%	u	-22%
COc1ccc(CC(=O)NO)cc1	u	x	-6%	16%	x	19%
CC(NC(=S)NCc1ccc(F)cc1)C12CC3CC(CC(C3)C1)C2 (stereo not drawn)	15µM*	u	u	u	i	u
Cc1cnc(C(=O)OCc2nc3ccccc3o2)cn1	0%	i	-11%	-6%	i	0%
COc1cccc(NC(=O)c2oc3ccccc3c2NC(=O)COc2ccccc2C)c1	-20%	i	-25%	x	i	x
O=C(NCc1ccccc1Cl)c1csc([C@@H]2O[C@H](CO)[C@H](O)[C@H](O)[C@H]2O)n1	-20%	i	-18%	11%	i	23%
Cc1ccc(-c2nc3ccccc3n2C(C(=O)NC(C)(C)C)C2CC2)cc1 (stereo not drawn)	u	u	21µM*	23%	i	16%
CCn1c(C)c(C)c2cc(C(=O)NCc3cccc(C)c3)ccc21	u	i	23µM*	x	i	x
CN(CC(=O)N1CCN(Cc2ccccc2)CC1)C(=O)Cc1ccc(Cl)c(Cl)c1	15µM*	i	u	-13%	i	0%
SMILES	TDP1 cell noCPT	KB-V1 cytotox	DT40 TDP1 CPT	HT1080NT lethal	KB-3-1 tox	HT1080 IDH1KD tx
CC(C)(C)c1ccc(C(=O)NC(=O)COC(=O)CCS(=O)(=O)c2ccccc2)cc1	-6%	i	-19%	5%	i	17%
CCCCN1C(=O)C(=O)N(CC(=O)Nc2ccc(OC(F)(F)F)cc2)C1=O	-19%	u	u	5%	i	0%
CC(=O)C1=C(S(=O)(=O)c2ccc(C)cc2)CS(=O)(=O)C1	4.6µM*	i	3.7µM*	u	u	u
Cn1nc(C(=O)Nc2cccnc2)c2ccccc2c1=O	u	i	u	20%	i	13%
CCOC(=O)N1CCN(C(=O)C(=O)NN)CC1	-2%	i	1%	2%	i	-4%
O=C1c2[nH]nc(-c3ccccc3O)c2C(c2ccccc2F)N1Cc1ccco1 (stereo not drawn)	u	i	u	-23%	i	-5%
Cc1ccccc1N1C(=O)[C@@H]2Cc3ccccc3CN2C1=O	-8%	16µM*	-10%	-11%	i	-6%
CCN1C(=O)/C(=C/c2nc3ccccc3c(=O)[nH]2)c2ccccc21	u	i	u	5%	i	17%
CC(C)(C)OC(=O)[C@H](Cc1ccccc1)NC(=O)c1nc[nH]c1C(=O)NC1CCN(C(=O)OC(C)(C)C)CC1	16µM*	u	23µM*	u	u	u
